Shown are actives, neighbours in structure and some others; about 5.8% of the full set was active somewhere.
KB-V1 cytotox: kills drug-selected multidrug resistant KB-V1 cells | AID 1347076 | 3.4% of 400,000 active | Potency, µM (titrated, usually from 46.1 µM), most hits filed as cytotoxic | KB-V1 MDR cells viability, CellTiter-Glo, 72 h; further: nearly all actives have a fitted effect of over 60% in size
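Cells of the MDR subline KB-V1 are plated, dosed with compound at multiple concentrations, and incubated 72 h at 37 degrees C; CellTiter-Glo is then added and luminescence read after 10 min.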
PINK1 expr mod: modulators of PINK1 expression; AID 624263; Potency, µM (doses to about 76.6 µM), hits mostly activators; PINK1 immunofluorescence, high-content cytometry, 24 h; 0.2% of 410,000 active; active means well fitted activation curve with a large enough effect; inconclusive means small, poorly fitted or top-dose-only effect; cell line not stated here; further: nearly all actives have a fitted effect of over 65% in size
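Stable cell line, 250 cells/well, 12 h attachment; compounds pinned at 5 concentrations, 24 h; CCCP control. Fixed with nuclear dye, primary antibodies 12 h at 10 degrees C, secondary plus cell stain; laser-scanning cytometer read.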
SW480 rereplic: inducers of DNA re-replication in SW480 colon cancer cells | SW480 DNA re-replication, Hoechst DNA content imaging, 48 h | Potency, µM (highest dose often 46.1 µM), most hits filed as activators | 1.8% of 340,000 active; further: nearly all actives have a fitted effect of over 55% in size
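First, 250 cells per well were seeded. Next, compound or vehicle (23 nL) was pinned in, plates sat 48 hr at 37 C. Finally Hoechst was added for 40 min before fluorescence scanning.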
KB-3-1 cytotox: KB-3-1 parental cell cytotoxicity; KB-3-1 viability, CellTiter-Glo ATP luminescence, 72 h; Potency, µM (series often up to 46.1 µM), most hits filed as cytotoxic; 1.4% of 400,000 active; further: nearly all actives have a fitted effect of over 60% in size
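KB-3-1 cells, DMEM (no phenol red) + 10% FBS; compound by pin transfer, 72 h, 37 °C. Readout: CellTiter-Glo luminescence after 10 min. Data normalized, curve-fitted.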
ALOX12 inh: inhibitors of human 12S-lipoxygenase ALOX12. 1.1% of 580,000 active. purified 12hLO, xylenol orange hydroperoxide absorbance. Potency, µM (titrated, usually from 108 µM), most hits filed as inhibitors
Target sequence (P18054 whole entry, looked up): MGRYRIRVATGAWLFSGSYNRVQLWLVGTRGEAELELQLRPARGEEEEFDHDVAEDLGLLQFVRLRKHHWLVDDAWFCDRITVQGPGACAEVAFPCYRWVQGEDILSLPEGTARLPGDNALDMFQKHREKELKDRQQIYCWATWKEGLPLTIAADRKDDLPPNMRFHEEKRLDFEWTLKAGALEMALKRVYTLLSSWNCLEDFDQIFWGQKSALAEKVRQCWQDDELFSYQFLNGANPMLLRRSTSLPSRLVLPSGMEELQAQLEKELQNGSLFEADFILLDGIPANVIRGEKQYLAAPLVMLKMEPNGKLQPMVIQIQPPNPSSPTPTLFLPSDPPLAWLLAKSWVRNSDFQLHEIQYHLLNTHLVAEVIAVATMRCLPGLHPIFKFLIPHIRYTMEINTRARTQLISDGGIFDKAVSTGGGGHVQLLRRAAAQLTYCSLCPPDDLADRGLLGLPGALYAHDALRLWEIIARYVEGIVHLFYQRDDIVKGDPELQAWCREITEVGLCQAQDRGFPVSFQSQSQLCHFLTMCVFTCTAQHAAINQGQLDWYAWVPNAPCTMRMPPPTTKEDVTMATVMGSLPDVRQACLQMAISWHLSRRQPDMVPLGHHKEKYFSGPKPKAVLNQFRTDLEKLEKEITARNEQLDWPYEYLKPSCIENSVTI
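Purified human 12hLO at 150 nM in 25 mM Hepes, 0.01% Triton X-100, pH 7.0, preincubated 15 min at room temperature with compound. Reaction started with 40 uM arachidonic acid, 30 min at room temperature. Hydroperoxide measured by Fe-xylenol orange, 573/405 nm absorbance ratio.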
MCF10A rerep: induces DNA re-replication in MCF 10a normal breast cells. 2.9% of 350,000 active. MCF 10A DNA re-replication, Hoechst nuclear intensity, 48 h. Potency, µM (doses to about 46.1 µM), most hits filed as activators; further: nearly all actives have a fitted effect of over 50% in size
Each line names hits and unclear results; the compound was inactive in the other large screens. Unless noted, the call rests on the fitted dose curve; in most records, active means well fitted curve in the direction sought with a large enough effect; inconclusive means small, poorly fitted or top-dose-only effect, or another doubt; inactive means no such curve, though single readings can be large; an effect the other way counts as inactive or inconclusive.

CCOCCOC(=O)COc1ccc2c(=O)c(Oc3ccccc3Br)coc2c1	none (no result: KB-V1 cytotox, PINK1 expr mod, SW480 rereplic, KB-3-1 cytotox, MCF10A rerep)
COc1ccc2nc(N=NC3=C(O)CC(C)(C)CC3=O)sc2c1	SW480 rereplic 2.1µM, KB-3-1 cytotox inconclusive
O=C(COC(=O)/C=C/c1ccc(Cl)cc1)Nc1ccccc1	none
CCC(C)NC(=O)c1ccccc1-c1ncc(-c2ccccc2F)o1 (stereo unspecified)	none (no result: KB-V1 cytotox, PINK1 expr mod, SW480 rereplic, KB-3-1 cytotox, MCF10A rerep)
Cc1nc(Nc2ccc(O)cc2)c2c3c(sc2n1)CCCC3	ALOX12 inh inconclusive, MCF10A rerep inconclusive
N#Cc1ccccc1NC(=O)COC(=O)/C=C/c1cn(-c2ccccc2)nc1-c1ccc(Cl)cc1	KB-3-1 cytotox 23µM
COc1ccc(C(=O)NCCCN=C2NS(=O)(=O)c3ccccc32)cc1	none
Cc1ccc2cc(C(=O)NC3CCS(=O)(=O)C3)c(C)nc2c1 (stereo unspecified)	none (no result: KB-V1 cytotox, PINK1 expr mod, SW480 rereplic, KB-3-1 cytotox, MCF10A rerep)
Cc1cc(Br)cc(Br)c1OCC(=O)NNC(=O)CCC(=O)NCc1ccccc1	none
COc1cc(OC)c(OC)cc1CNC(=O)c1cc(S(=O)(=O)N(C)c2ccccc2OC)ccc1C	KB-V1 cytotox inconclusive, ALOX12 inh inconclusive
Cn1cc(C(=O)NC2CCN(Cc3ccccc3)CC2)c2ccccc21	none (no result: KB-V1 cytotox, PINK1 expr mod, SW480 rereplic, KB-3-1 cytotox, MCF10A rerep)
O=C(COC(=O)c1ccc(NS(=O)(=O)c2cccs2)cc1O)NCc1ccccc1	KB-V1 cytotox 13µM, SW480 rereplic 7.3µM, KB-3-1 cytotox 5.8µM, MCF10A rerep 2.3µM
NC(=O)C1CCN(c2ccc3c(c2)S(=O)(=O)c2ccccc2C3=O)CC1	none
Cc1cccc(OCc2ccc(C(N)=O)cc2)c1	none (no result: KB-V1 cytotox, PINK1 expr mod, SW480 rereplic, KB-3-1 cytotox, MCF10A rerep)
Cc1ccc(S(=O)(=O)C(C#N)c2nc3ccccc3nc2N2CCCC2)cc1 (stereo unspecified)	KB-V1 cytotox 18µM, ALOX12 inh inconclusive, MCF10A rerep inconclusive
CCN(CC)C(=O)c1sc(NC(=O)c2ccc(Br)o2)c(C(=O)OC)c1C	KB-V1 cytotox 9.2µM, ALOX12 inh inconclusive, MCF10A rerep inconclusive
CCCNC(=O)c1noc2c1CCc1ccccc1-2	none
CN1CCc2c(sc3c2C(=O)NC(c2ccccn2)N3)C1 (stereo unspecified)	none
CCOC(=O)c1ccc(NC(=O)CSc2nc3c(-c4ccccc4)c[nH]c3c(=O)n2CC)cc1	none (no result: KB-V1 cytotox, PINK1 expr mod, SW480 rereplic, KB-3-1 cytotox, MCF10A rerep)
CCCCCCSc1cc(-c2nc3cnccn3c2NCc2ccccc2)ccc1OC	KB-V1 cytotox inconclusive, SW480 rereplic inconclusive, KB-3-1 cytotox inconclusive, MCF10A rerep inconclusive (no result: ALOX12 inh)
CCN1CCN(Cc2ccc(NC(=O)c3cc(NC(=O)c4cc(-c5ccc(OC)cc5)n[nH]4)cc(OC)c3)cc2C(F)(F)F)CC1	KB-V1 cytotox 16µM
Oc1[nH]c2ccccc2c1N=Nc1c(F)c(F)c(Cl)c(F)c1F	PINK1 expr mod inconclusive
CC(C)OCCCNC(=S)NC1CCCC1	ALOX12 inh 35µM (no result: KB-V1 cytotox, PINK1 expr mod, SW480 rereplic, KB-3-1 cytotox, MCF10A rerep)
N=C(N)c1ccc(OCc2ccncc2)cc1	ALOX12 inh 8.9µM (no result: KB-V1 cytotox, PINK1 expr mod, SW480 rereplic, KB-3-1 cytotox, MCF10A rerep)
Fc1ccc(C2CCNCC2COc2ccc3c(c2)OCO3)cc1 (stereo unspecified)	KB-V1 cytotox inconclusive, SW480 rereplic inconclusive, KB-3-1 cytotox inconclusive, ALOX12 inh inconclusive, MCF10A rerep inconclusive
O=C(c1ccc2c(c1)OCO2)N1CCC2(CC1)COc1ccccc1CN2	none (no result: KB-V1 cytotox, PINK1 expr mod, SW480 rereplic, KB-3-1 cytotox, MCF10A rerep)
CCOC(=O)[C@]12CCCC=C1N(CCC1=CCCCC1)C(=O)[C@H](CC(=O)NCC13CC4CC(CC(C4)C1)C3)C2	KB-V1 cytotox 18µM, KB-3-1 cytotox inconclusive (no result: PINK1 expr mod, SW480 rereplic, MCF10A rerep)
Cc1cccc(C)c1OCC(O)CN1CCC(CN2C(=O)c3cccc4cccc(c34)C2=O)CC1 (stereo unspecified)	KB-V1 cytotox inconclusive, SW480 rereplic inconclusive, KB-3-1 cytotox 20.6µM, ALOX12 inh inconclusive, MCF10A rerep inconclusive
Cc1ccc(C)c(N/N=C2\CCCNC2=O)c1	ALOX12 inh 8.9µM
Cc1ccc(C(=O)N2CCC3(CC2)NC(=O)N(c2ccccc2)N3)cc1F	ALOX12 inh 4µM (no result: KB-V1 cytotox, PINK1 expr mod, SW480 rereplic, KB-3-1 cytotox, MCF10A rerep)
CSc1ccc(CNc2ncc(-c3cccc([N+](=O)[O-])c3)n2C)cc1	ALOX12 inh 0.71µM
O=C(CCNS(=O)(=O)c1cccs1)N1CCN(c2cccc(Cl)c2)CC1	KB-V1 cytotox inconclusive
CCOC(=O)c1ccc(NS(=O)C23CC4CC(CC(C4)C2)C3)cc1 (stereo unspecified)	ALOX12 inh 7.08µM, MCF10A rerep inconclusive
Cc1nc2ccccc2c(=O)n1Cc1ccco1	none
c1ccc(N2CCN(Cc3cnc(N4CCOCC4)s3)CC2)cc1	KB-V1 cytotox 13µM, MCF10A rerep inconclusive
Cc1occc1C(=O)N/N=C/c1ccc2c(c1)OCO2	KB-V1 cytotox 7.3µM, KB-3-1 cytotox 15µM
O=C(c1cccs1)N1N=C(c2ccccc2)CC1c1ccc(O)cc1 (stereo unspecified)	KB-V1 cytotox 13µM, ALOX12 inh inconclusive, MCF10A rerep inconclusive
CC(C)[C@H](NC(=O)c1ccc(C(C)(C)C)cc1)C(=O)N1CCN(Cc2ccc3c(c2)OCO3)CC1	KB-V1 cytotox inconclusive, SW480 rereplic inconclusive, KB-3-1 cytotox inconclusive, MCF10A rerep 18µM
COc1ccccc1Cn1c(CCCO)nc2ccccc21	KB-V1 cytotox inconclusive
CC1(C)CCCN(Cc2c(O)ccc3c(=O)c(-c4nc5ccccc5s4)c(N)oc23)C1	KB-V1 cytotox inconclusive, KB-3-1 cytotox inconclusive, MCF10A rerep 23µM

From PubChem
